Test results from PubChem BioAssay AID1835 (Johns Hopkins Ion Channel Center, 2009).
In all, about 2,400 compounds went through this assay and about 750 (31%) were called active. The list shows a part of the results. A number with no mark means an inactive call.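 The calls were made as follows: active = median signal gain over dofetilide-blocked control wells reaching their mean plus 3 SD, so readout 1 at least 0; inactive = the rest.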

Molecular target: Voltage-gated inwardly rectifying potassium channel KCNH2 (Homo sapiens) (UniProt Q12809)
Sequence (Q12809 whole entry, looked up): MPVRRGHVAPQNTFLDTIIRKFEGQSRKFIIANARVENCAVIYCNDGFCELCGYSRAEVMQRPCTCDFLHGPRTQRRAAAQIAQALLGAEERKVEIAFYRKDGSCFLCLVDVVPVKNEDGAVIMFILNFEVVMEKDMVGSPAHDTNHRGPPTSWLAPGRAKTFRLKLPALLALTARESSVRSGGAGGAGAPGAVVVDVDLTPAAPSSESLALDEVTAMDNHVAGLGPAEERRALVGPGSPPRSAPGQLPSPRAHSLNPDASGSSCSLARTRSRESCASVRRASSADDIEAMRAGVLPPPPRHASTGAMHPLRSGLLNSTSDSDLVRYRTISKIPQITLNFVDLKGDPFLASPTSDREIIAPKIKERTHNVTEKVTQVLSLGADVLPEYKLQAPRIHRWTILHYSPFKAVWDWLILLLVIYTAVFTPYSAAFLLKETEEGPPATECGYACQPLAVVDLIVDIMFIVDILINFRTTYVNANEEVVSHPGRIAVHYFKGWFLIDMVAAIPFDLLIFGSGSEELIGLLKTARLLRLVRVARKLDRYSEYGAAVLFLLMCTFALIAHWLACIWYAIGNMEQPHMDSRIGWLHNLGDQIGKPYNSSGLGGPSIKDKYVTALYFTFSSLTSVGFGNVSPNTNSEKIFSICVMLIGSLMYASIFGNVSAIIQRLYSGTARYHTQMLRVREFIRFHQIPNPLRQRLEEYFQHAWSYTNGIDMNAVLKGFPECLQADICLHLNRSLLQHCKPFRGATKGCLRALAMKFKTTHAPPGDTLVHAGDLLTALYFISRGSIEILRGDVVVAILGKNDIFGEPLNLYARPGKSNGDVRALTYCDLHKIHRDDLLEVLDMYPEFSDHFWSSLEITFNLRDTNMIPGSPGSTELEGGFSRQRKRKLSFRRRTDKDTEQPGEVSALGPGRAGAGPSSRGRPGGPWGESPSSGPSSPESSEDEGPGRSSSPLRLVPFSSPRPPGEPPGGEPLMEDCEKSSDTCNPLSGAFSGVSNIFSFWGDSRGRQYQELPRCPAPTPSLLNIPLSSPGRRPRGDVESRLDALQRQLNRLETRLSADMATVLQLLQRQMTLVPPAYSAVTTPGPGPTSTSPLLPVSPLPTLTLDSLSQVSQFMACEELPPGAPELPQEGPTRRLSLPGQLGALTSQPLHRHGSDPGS
Test: modulators restoring hERG flux under dofetilide – cell-based, thallium flux, duplicate retest, dofetilide IC70, confirmation (AID 1835)
Conditions: hERG cell line, FluxOR thallium flux, dofetilide-blocked; at 10 µM; active compounds read high

Compound	activity increase over dofetilide control, less the hit threshold
COc1ccccc1C(=O)NNC(=O)C(=O)Nc1cccc(Cl)c1C	100% (active)
CC(=O)c1ccc2c(c1)OCCOCCOCCO2	-14%
C/C(=C\C(=O)c1ccccc1)NNC(=O)c1ccc(Cl)cc1	3% (active)
Cn1c(CNC(=O)c2ccccc2F)nnc1SCc1nc2ccccc2c(=O)[nH]1	-9%
Cn1nnnc1SCC(=O)Nc1ccccn1	4% (active)
CC(=O)Oc1c(-c2ccc(Br)o2)oc2ccccc2c1=O	66% (active)
Cc1c(C#N)c(O)[nH]c(=O)c1N=Nc1ccc(Br)cc1C(=O)O	46% (active)
Cc1ccc(CNC(=O)C2=CCN(S(=O)(=O)c3ccc(C)cc3)CC2)cc1	-24%
Nc1nc(Br)c2c(F)cccc2c1-c1ccc(Cl)cc1	-6%
COc1ccc(C(C(=O)NC(C)(C)C)N(C(=O)CCC(=O)Nc2cc(C)on2)c2cccc(F)c2)cc1 (centres undefined)	-6%
Cc1ccc(S(=O)(=O)c2nnn3c2nc(N2CCOCC2)c2ccccc23)c(C)c1	-14%
COCCCNC(=O)CC(NS(=O)(=O)c1ccc(F)cc1)c1ccc(OC)cc1 (centres undefined)	-1%
CC1CCCC(C)N1S(=O)(=O)c1ccc(NC(=O)CCn2cnc3ccccc3c2=O)cc1 (centres undefined)	-12%
CCOC(=O)C1=C(C)NC(=O)NC1c1cccc(OC)c1OCc1ccccc1Cl (centres undefined)	-11%
COc1ccc(CS(=O)(=O)CC2(O)CCN(C(=O)c3cccc(C(F)(F)F)c3)CC2)cc1	-27%
COC(=O)C1CCCN1C(=O)COc1ccc(Cl)cc1Br (centres undefined)	-7%
O=C(Nc1nnc(SCC(=O)N2CCCCC2)s1)C1CCCCC1	-18%
Cc1[nH]c(-c2ccccn2)nc(=S)c1Cl	61% (active)
CN1C(=O)/C(=N\OC(=O)c2cccc3ccccc23)c2ccccc21	15% (active)
O=C(COc1ccccc1)NC(=S)N1CCc2ccccc21	3% (active)
O=C(Nc1ccc(Oc2cccnc2)cc1)c1cccc([N+](=O)[O-])c1	-6%
COc1ccc(-c2nc(=S)c3c([nH]2)Oc2ccc(C)cc2C3)cc1O	-22%
Cc1cccc(/C=N/Nc2ccc3ccccc3n2)c1	-3%
Cc1occc1C(=O)NNC(=S)NC(=O)COc1ccc(Cl)cc1Cl	100% (active)
COc1ccccc1-n1cnc2sc(C)c(C)c2c1=O	-6%
CCOC(=O)N1CCN(C(=O)CSc2nnc(-c3ccccc3OC)o2)CC1	-8%
CCOc1cccc(C(=O)Nc2ccc3[nH]ncc3c2)c1	-18%

Compound	activity increase over dofetilide control, less the hit threshold
O=c1ccn(Cc2ccc(F)cc2)c2ccnc(C(F)(F)F)c12	-15%
Cc1ccc(NC(=O)C(=O)NNC(=O)c2cccs2)cc1	74% (active)
O=C(c1n[nH]c2c1CCCC2)n1ccnc1	-2%
Cc1cccc(NC(=O)C(=O)NNC(=O)c2ccc(C(C)(C)C)cc2)c1	83% (active)
O=C(Nc1cccn(Cc2c(Cl)cccc2Cl)c1=O)c1ccccc1Cl	-21%
Cc1nc(NC(=S)NC(=O)COc2ccc(Cl)cc2)ccc1Br	0%
COc1ccc(Cn2c(O)cc(=O)[nH]c2=O)cc1	-9%
Cc1cc(C(F)(F)F)n(-c2ccc(N)cc2)n1	-5%
CC(C)C1Cc2c(sc3[nH]c(=S)n(Cc4ccccc4)c(=O)c23)CO1 (centres undefined)	16% (active)
S=c1[nH]c(-c2cccs2)cn1-c1ccccc1	-5%
CCOC(=O)N/N=C/C=C/c1ccccc1[N+](=O)[O-]	4% (active)
NS(=O)(=O)c1ccc(NC(=O)c2ccc(S(=O)(=O)N3CCc4ccccc43)cc2)cc1	-1%
O=[N+]([O-])c1ccc(S(=O)(=O)Nc2ccc(S(=O)(=O)N3CCCC3)cc2)cc1	-23%
C=CCNC(=S)Nc1sc2c(c1C(=O)OCC)CC(C)(CC)OC2 (centres undefined)	15% (active)
O=C(CCSc1ccc(Br)cc1)c1ccc(O)cc1	2% (active)
COc1cccc(NC(=S)NC(C)c2ccc(OC)c(OC)c2)c1 (centres undefined)	-24%
O=C(NC(=S)NCc1ccc(-c2nc3ccccc3s2)cc1)c1ccco1	-2%
COc1ccc(N(C(=O)c2ccco2)S(=O)(=O)c2cccs2)cc1	-6%
CSC(=S)N/N=C(\C)c1ccccc1	35% (active)
Cc1cccc(NC(=S)NC(=O)c2ccc(Br)o2)c1	33% (active)
CCOC(=O)N/N=C\c1ccc(-c2cc(Cl)ccc2Cl)o1	-2%
Cc1nc(NC(=O)c2ccco2)sc1C(=O)O	-10%
O=c1oc2ccccc2c2c1nc(C(F)(F)F)n2-c1ccccc1	-20%
CCOCCCNC(=O)C(NC(=O)Cc1cccs1)c1ccc(C)cc1 (centres undefined)	-21%
NS(=O)(=O)c1ccc(Sc2ccc3c(c2)CCC3)nc1	-2%
CC(C)CC1C(C#N)=C(N)Oc2n[nH]c(-c3cccs3)c21 (centres undefined)	-16%
Cc1cc(C)cc(NC(=O)N2CCCC2C(=O)Nc2ccc(-n3cnnn3)c(C)c2)c1 (centres undefined)	-28%
